Composite z-score and z-score data for five molecules are collected here from PubChem BioAssay.

The test system of assay [1] is PRMT1 (protein arginine N-methyltransferase 1). Description: small molecules binding arginine methyltransferase PRMT1 – biochemical, small-molecule microarray, 635 nm fluorescence, primary screen (AID 1088).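 Also: binding of Prmt1 protein to compounds spotted on small-molecule microarray slides.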 The settings on record: higher = more signal.
Assay [2] is described as follows: growth effects on S. cerevisiae YJM789 – YJM789 clinical isolate, OD600, 24 h, basal, primary screen (AID 1089).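 Also: growth of clinical yeast isolate S. cerevisiae YJM 789 seeded 1000 cells per well; test concentration not given here.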 The settings on record: higher = more signal, called active from +8 up or from −8 down.
Assay [3] is described as follows: S. pombe growth modifiers, basal conditions – strain 972, OD600, 24 h, no modulator, primary screen (AID 1090).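 Also: basal condition with compound alone and no growth modifier present; test concentration not given here.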 To be noted: S. pombe 972 growth, higher = more signal, called active from +8 up or from −8 down.
Assay [4] can be described thus: budding yeast growth modifiers under rapamycin – strain BY4716, OD600, 96 h, primary screen (AID 1091). Also: test concentration not given here. The settings on record: S. cerevisiae BY4716 + rapamycin, higher = more signal, called active from +8 up or from −8 down.
Assay [5] has as its target Torsin-1A-interacting protein 2 (Homo sapiens) (UniProt Q8NFQ8). Description: small molecules binding lysate-expressed LULL1 – cell lysate, human LULL1 lysate, 635/667 nm fluorescence, primary screen (AID 1092).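 Also: probe is lysate of COS7 cells overexpressing human LULL1; score merges per-feature 667 nm fluorescence with signal-to-noise.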 To be noted: small-molecule microarray, hLULL1 lysate binding, 635 nm fluorescence; higher = more signal.
Assay [6] can be described thus: optical density change of DRC41 E. coli – strain DRC41, OD650, 24 h, E. coli filamentation project, primary screen (AID 1093).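 Also: MC1000 strain lacking acrAB efflux and sulA so SOS filamentation is blocked; test concentration not given here.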 To be noted: E. coli DRC41 growth, higher = more signal, called active from +8 up or from −8 down.
A short description of assay [7]: probe aLefty2 binding to arrayed compounds – biochemical, biotinylated probe, 635/667 nm fluorescence, primary screen (AID 1094).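 Also: score merges spot fluorescence near 667 nm with spot signal-to-noise ratio.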 The settings on record: small-molecule microarray, higher = more signal.
Assay [8] deals with Noggin (protein binding on small-molecule microarray). Description: small molecules binding Noggin protein – biochemical, 635/667 nm fluorescence, primary screen (AID 1095).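 Also: score merges 667 nm feature fluorescence with signal to noise over triplicate slides.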 To be noted: 635 nm fluorescence, higher = more signal.
Assay [9] deals with Neurogenic locus notch homolog protein 3 (Homo sapiens) (UniProt Q9UM47). Description: small molecules binding NOTCH3 protein – biochemical, 635/667 nm fluorescence, primary screen (AID 1096). The settings on record: small-molecule microarray, 635 nm fluorescence, higher = more signal.
A short description of assay [10]: probe aEGFR binding to arrayed compounds – biochemical, biotinylated probe, 635/667 nm fluorescence, primary screen (AID 1097).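 Also: probe is a biotinylated anti-EGFR antibody binding compounds printed on slides; score combines fluorescence near 667 nm and signal to noise of each spot.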 To be noted: small-molecule microarray, higher = more signal.
Assay [11] relates to Plasmodium falciparum Sir2 (PF13_0152, Sir2A). Kind of assay: Plasmodium falciparum Sir2A binding compounds – biochemical, small-molecule microarray, 635 nm fluorescence, primary screen (AID 1098).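 Also: score merges spot fluorescence intensity with its signal-to-noise ratio.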 To be noted: fluorescence 635 nm, higher = more signal.
Assay [12] is described as follows: probe aDKK1 binding to arrayed compounds – biochemical, biotinylated probe, 635/667 nm fluorescence, primary screen (AID 1099).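 Also: score merges 667nm spot fluorescence with signal to noise across triplicate slides; reference of the scale not given here.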 The settings on record: small-molecule microarray, higher = more signal.
Assay [13] in a line: probe aCHRDL2 binding to arrayed compounds – biochemical, biotinylated probe, 635/667 nm fluorescence, primary screen (AID 1100). The settings on record: small-molecule microarray, higher = more signal.
Assay [14] can be described thus: change in splice reporter luminescence, either direction, cell-based, HEK293, spliceosome inhibition project, primary screen (AID 1101).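 Also: HEK293 cells carrying a splicing-competent luciferase reporter gene; test concentration not given here.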 The settings on record: HEK293 splicing luciferase reporter, 24 h, higher = more signal, called active from +8 up or from −8 down. On the technique in general: In a reporter assay the amount or activity of a reporter protein is the signal.

Assay [15] deals with Fibroblast growth factor 10 (Homo sapiens) (UniProt O15520). Kind of assay: compounds binding fibroblast growth factor 10 – biochemical, small-molecule microarray, 635 nm fluorescence, primary screen (AID 1102). To be noted: FGF10 binding, fluorescence 635 nm, higher = more signal.
The test system of assay [16] is glycogen synthase kinase-3 (GSK3A per assay name; protocol says GSK3B). Description: compounds binding glycogen synthase kinase-3 – biochemical, small-molecule microarray, 635 nm fluorescence, GSK3A, primary screen (AID 1103). Also: the record names both GSK3A and GSK3B. The settings on record: fluorescence 635 nm, higher = more signal.
Assay [17] deals with Epidermal growth factor receptor (Homo sapiens) (UniProt P00533). Description: compounds binding epidermal growth factor receptor – biochemical, small-molecule microarray, 635 nm fluorescence, primary screen (AID 1104).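 Also: score merges 667 nm emission intensity with spot signal to noise over triplicate slides.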 To be noted: EGFR binding, higher = more signal.
Assay [18] addresses Follistatin-related protein 3 (Homo sapiens) (UniProt O95633). Description: compounds binding follistatin-related protein 3 – biochemical, small-molecule microarray, 635 nm fluorescence, primary screen (AID 1105).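 Also: score merges emission near 667 nm and signal to noise per printed spot across three slides.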 The settings on record: FSTL3 binding, higher = more signal.
For assay [19], the target named is Dickkopf-related protein 1 (Homo sapiens) (UniProt O94907). Description: small molecules binding DKK1 protein – biochemical, small-molecule microarray, 635 nm fluorescence scan, primary screen (AID 1106).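 Also: score merges emission near 667 nm with signal to noise over three replicate slides.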 The settings on record: higher = more signal.
Assay [20] relates to Inhibin beta A chain (activin A). Description: small molecules binding activin A – biochemical, small-molecule microarray, 635 nm fluorescence scan, primary screen (AID 1107).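 Also: mouse activin A protein probed at 4.33 µg/mL on printed slides; score merges bound-protein fluorescence near 667 nm with spot signal-to-noise.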 To be noted: INHBA, higher = more signal.

Molecules are shown by their SMILES. Active and inactive are the calls of the source.

Sequence of Epidermal growth factor receptor (Homo sapiens) (P00533 whole entry, looked up): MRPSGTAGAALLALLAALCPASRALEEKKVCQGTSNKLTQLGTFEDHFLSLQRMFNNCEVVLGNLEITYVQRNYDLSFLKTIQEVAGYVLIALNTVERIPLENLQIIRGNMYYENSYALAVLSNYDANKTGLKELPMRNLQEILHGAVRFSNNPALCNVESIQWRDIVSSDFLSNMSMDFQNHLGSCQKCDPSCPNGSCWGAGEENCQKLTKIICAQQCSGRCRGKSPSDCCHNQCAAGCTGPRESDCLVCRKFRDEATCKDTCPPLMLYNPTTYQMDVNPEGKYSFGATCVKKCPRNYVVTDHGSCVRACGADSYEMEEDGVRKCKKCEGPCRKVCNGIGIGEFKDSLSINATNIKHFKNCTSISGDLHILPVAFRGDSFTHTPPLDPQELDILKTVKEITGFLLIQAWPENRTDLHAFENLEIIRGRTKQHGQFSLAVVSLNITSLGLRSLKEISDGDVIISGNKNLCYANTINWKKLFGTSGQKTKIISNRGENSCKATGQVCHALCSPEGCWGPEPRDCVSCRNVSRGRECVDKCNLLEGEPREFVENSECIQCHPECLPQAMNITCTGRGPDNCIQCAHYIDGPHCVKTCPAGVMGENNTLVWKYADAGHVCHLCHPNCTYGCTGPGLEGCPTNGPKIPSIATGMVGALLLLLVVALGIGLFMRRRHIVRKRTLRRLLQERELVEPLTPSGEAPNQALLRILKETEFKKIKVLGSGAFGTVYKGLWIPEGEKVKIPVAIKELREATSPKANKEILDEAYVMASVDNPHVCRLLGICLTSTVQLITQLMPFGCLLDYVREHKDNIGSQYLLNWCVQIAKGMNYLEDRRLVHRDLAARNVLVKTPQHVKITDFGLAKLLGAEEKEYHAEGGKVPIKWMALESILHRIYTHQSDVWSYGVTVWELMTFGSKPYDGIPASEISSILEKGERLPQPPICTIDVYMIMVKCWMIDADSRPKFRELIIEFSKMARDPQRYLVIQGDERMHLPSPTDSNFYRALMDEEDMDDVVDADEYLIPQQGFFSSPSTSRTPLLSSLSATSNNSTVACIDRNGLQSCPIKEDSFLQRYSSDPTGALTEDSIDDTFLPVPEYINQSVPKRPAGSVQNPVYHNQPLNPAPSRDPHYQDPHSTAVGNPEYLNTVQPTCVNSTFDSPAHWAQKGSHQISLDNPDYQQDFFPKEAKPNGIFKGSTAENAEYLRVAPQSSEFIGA
Sequence of Neurogenic locus notch homolog protein 3 (Homo sapiens) (Q9UM47 whole entry, looked up): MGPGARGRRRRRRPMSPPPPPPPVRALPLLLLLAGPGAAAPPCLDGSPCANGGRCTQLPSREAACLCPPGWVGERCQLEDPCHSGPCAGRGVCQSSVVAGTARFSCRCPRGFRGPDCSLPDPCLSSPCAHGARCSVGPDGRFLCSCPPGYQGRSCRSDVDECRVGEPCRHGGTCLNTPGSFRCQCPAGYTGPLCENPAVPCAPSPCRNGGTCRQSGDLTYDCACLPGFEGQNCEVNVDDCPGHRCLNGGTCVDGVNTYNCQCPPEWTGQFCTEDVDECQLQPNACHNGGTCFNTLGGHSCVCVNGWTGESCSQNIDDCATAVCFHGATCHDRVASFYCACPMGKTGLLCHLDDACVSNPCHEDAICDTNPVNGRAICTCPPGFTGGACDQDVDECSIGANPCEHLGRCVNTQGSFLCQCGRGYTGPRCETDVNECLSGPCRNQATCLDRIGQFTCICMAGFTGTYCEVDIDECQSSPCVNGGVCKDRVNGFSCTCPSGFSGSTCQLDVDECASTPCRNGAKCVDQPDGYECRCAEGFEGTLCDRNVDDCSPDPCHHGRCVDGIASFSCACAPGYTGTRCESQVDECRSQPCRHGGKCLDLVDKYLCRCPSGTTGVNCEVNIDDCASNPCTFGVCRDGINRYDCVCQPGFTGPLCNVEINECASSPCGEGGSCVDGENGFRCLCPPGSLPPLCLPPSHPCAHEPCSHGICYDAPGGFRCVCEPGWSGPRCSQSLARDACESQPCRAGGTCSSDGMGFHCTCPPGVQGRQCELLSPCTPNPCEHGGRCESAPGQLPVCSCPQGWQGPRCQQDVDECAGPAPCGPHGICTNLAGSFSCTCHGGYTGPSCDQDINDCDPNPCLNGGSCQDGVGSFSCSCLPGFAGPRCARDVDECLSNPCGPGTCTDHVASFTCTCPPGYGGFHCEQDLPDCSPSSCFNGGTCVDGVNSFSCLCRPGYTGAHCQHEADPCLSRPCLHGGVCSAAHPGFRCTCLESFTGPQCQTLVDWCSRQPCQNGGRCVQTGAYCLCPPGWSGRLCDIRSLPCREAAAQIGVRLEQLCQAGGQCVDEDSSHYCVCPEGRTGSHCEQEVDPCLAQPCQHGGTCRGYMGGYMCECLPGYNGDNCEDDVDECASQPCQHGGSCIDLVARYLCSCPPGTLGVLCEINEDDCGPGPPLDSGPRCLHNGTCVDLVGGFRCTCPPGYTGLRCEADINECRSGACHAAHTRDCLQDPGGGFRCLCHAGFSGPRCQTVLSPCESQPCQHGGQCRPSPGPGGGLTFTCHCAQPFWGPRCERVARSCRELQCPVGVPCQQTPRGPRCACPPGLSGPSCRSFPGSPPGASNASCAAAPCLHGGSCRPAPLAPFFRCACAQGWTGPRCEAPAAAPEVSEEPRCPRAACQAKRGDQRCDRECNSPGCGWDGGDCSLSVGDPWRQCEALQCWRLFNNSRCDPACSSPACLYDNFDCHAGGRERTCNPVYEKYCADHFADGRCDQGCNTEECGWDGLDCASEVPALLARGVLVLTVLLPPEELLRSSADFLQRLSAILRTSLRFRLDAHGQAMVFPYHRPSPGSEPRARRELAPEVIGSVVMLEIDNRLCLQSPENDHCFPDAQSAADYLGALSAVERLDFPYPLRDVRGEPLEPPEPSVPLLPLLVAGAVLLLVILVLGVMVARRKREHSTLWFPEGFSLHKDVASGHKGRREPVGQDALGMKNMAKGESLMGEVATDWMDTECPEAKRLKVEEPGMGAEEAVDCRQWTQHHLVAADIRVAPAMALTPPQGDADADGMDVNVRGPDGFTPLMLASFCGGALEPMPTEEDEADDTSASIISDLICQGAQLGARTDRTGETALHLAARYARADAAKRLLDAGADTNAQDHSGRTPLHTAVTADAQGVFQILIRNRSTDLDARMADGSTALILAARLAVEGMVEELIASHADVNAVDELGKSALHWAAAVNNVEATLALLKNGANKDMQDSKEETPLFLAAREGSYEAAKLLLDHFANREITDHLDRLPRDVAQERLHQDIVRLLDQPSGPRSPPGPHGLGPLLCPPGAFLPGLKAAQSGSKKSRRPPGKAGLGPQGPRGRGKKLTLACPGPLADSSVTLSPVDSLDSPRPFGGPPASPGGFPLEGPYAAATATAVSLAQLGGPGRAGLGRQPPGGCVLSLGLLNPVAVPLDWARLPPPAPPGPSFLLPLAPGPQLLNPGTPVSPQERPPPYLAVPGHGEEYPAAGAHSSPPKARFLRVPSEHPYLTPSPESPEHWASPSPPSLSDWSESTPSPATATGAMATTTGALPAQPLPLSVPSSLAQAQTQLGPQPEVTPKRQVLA
Sequence of Dickkopf-related protein 1 (Homo sapiens) (O94907 whole entry, looked up): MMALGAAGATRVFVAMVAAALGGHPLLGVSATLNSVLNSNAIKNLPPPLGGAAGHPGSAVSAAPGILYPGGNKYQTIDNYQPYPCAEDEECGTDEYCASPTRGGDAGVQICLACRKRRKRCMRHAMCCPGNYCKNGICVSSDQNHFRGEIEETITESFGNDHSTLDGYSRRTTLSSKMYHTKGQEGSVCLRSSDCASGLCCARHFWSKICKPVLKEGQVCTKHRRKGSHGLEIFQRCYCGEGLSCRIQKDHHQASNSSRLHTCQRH
Sequence of Fibroblast growth factor 10 (Homo sapiens) (O15520 whole entry, looked up): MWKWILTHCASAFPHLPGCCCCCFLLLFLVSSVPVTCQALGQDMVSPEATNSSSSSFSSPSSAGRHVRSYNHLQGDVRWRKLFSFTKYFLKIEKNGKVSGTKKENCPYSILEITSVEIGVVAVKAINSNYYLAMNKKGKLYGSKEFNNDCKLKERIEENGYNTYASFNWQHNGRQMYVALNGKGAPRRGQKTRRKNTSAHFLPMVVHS
Sequence of Torsin-1A-interacting protein 2 (Homo sapiens) (Q8NFQ8 whole entry, looked up): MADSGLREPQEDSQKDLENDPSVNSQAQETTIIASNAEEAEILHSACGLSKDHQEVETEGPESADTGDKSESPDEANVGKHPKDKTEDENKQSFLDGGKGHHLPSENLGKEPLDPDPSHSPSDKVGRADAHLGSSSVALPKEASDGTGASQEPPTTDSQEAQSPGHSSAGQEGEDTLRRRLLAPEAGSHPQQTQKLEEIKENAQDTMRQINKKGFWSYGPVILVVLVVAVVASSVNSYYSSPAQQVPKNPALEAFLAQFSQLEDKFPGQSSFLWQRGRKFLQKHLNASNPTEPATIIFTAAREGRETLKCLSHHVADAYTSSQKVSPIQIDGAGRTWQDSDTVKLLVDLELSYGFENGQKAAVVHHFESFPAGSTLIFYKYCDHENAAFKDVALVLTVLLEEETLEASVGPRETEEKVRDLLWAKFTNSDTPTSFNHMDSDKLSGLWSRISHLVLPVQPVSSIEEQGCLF
Sequence of Follistatin-related protein 3 (Homo sapiens) (O95633 whole entry, looked up): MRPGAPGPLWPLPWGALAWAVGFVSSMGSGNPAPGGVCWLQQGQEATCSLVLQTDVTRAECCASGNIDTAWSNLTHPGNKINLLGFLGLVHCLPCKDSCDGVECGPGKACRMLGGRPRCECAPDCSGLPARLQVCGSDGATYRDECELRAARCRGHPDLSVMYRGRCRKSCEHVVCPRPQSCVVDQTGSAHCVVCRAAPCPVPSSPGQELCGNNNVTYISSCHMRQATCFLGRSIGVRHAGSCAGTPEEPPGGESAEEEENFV

`CCN(CC)c1ccc(N2CC=CC34O[C@@H]5/C=C\CCCOC(=O)C5[C@H]3C(=O)N(C(C)CO)[C@@H]4C2=O)cc1` (stereo not given in full): the composite z-score was 0.428 in assay [1]; 0.347 in [5]; -0.243 in assay [7]; -0.045 in assay [8]; 0.204 in assay [9]; -0.189 in assay [10]. Moreover, the composite z-score in assay [11] is 1.03; in [12], -0.213; in assay [13], -0.445; in assay [15], -0.184; in assay [16], -0.208; in assay [17], -0.243. Besides, the composite z-score in assay [18] was -0.232; in assay [19], 0.512; in assay [20], 1.03. Further, the z-score in assay [2] is -0.991 (inactive); in [3], -1.47 (inactive); in assay [4] it was -0.497 (inactive); in assay [6], 1.42 (inactive); in assay [14], -0.0084 (inactive).

On to `COc1ccc(CCNC(=O)[C@@H]2c3ccccc3C(=O)N(C3CCCCC3)[C@H]2c2ccc(CO)cc2)cc1`, for which the composite z-score is 0.399 in [1]; 3.07 in [5]; -0.0671 in [7]; -0.282 in assay [8]; 0.366 in [9]; -0.0972 in [10]. Further, the composite z-score is 1.35 in assay [11]; 0.0099 in [12]; 0.692 in assay [13]; 0.542 in assay [15]; 0.32 in assay [16]; -0.227 in assay [17]. Besides, the results for the composite z-score in assay [18], in assay [19] and in assay [20] were 0.0696, -0.487 and 0.177, respectively. Also, the z-score in [2] is -0.395 (inactive); in assay [3] it was -0.838 (inactive); in assay [4], 0.584 (inactive); in assay [6] it was -1.14 (inactive); in assay [14] it was 0.43 (inactive).

Turning to `O=C(O)[C@@H]1[C@@H]2C(=O)N(c3ccccc3)C(=O)[C@@H]2C[C@@H]1Sc1ccccc1`, the composite z-score in [1] is -1.41; in assay [5] it was 0.758; in [7] it was 0.251; in assay [8] it was -1.71; in [9], -1.56; in assay [10], 0.196. Moreover, the composite z-score in [11] is 1.61; in assay [12], 0.638; in assay [13], 0.519; in assay [15], -0.694; in assay [16], -1.74; in [17], -0.498. Further, the values for the composite z-score in assay [18], in [19] and in [20] were -0.852, -1.19 and 0.656, respectively. For the same molecule, the z-score was 0.752 (inactive) in assay [2]; 1.68 (inactive) in assay [3]; 1.53 (inactive) in assay [4]; -0.686 (inactive) in [6]; 0.393 (inactive) in assay [14].

Take `C=C(/C(=C/C[C@H](OC(=O)c1ccncc1)c1ccc(CO)o1)c1cnc2ccccc2c1)C(C)C`: the composite z-score in assay [1] was 1.52; in [5], 0.947; in assay [7], 0.0249; in [8] it was 0.963; in [9], 1.05; in [10], 0.523. Moreover, the composite z-score in assay [11] is 0.614; in assay [12], -0.173; in assay [13] it was -0.304; in assay [15], 1.41; in assay [16], 1.16; in assay [17] it was 0.932. Moreover, the values for the composite z-score in assay [18], in [19] and in assay [20] were 1.46, 0.791 and 1.81, respectively. In addition, the z-score in assay [2] is 1.22 (inactive); in assay [3] it was -1.67 (inactive); in assay [4], 0.433 (inactive); in [6], -0.358 (inactive); in [14], 0.984 (inactive).

With `O=C1C[C@]2(c3ccc([N+](=O)[O-])cc3)C(=O)N(C3CC3)c3cc(CO)ccc3[C@H]2N1CC12CC3CC(CC(C3)C1)C2`, the composite z-score in [1] was 0.739; in [5] it was 1.87; in [7], -0.171; in [8], -1.02; in [9], -0.466; in assay [10], -0.228. In addition, the composite z-score in assay [11] is 0.437; in [12] it was -0.105; in assay [13], 0.617; in [15] it was -0.511; in assay [16] it was -0.393; in assay [17], -0.951. In addition, the results for the composite z-score in assay [18], in assay [19] and in assay [20] were -0.924, -0.769 and -0.383, respectively. In addition, the z-score in assay [2] was -0.263 (inactive); in assay [3] it was 0.436 (inactive); in assay [4] it was -0.574 (inactive); in assay [6], -1.29 (inactive); in assay [14] it was -0.922 (inactive).
